Among the data in ChEMBL document CHEMBL1961873, “Compounds: GSK PKIS; Assays: Nanosyn kinase panel” (2012) are inhibition values, retold here.

Assay [1] has as its target RAC-alpha serine/threonine-protein kinase (Homo sapiens) (UniProt P31749). Particulars: at 0.1 µM.
For assay [2] the target is unchanged. Particulars: at 1 µM.
Assay [3] addresses RAC-beta serine/threonine-protein kinase (Homo sapiens) (UniProt P31751). The following applies: at 0.1 µM.
For assay [4] the target is unchanged. The following applies: at 1 µM.
Assay [5] deals with RAC-gamma serine/threonine-protein kinase (Homo sapiens) (UniProt Q9Y243). Particulars: at 0.1 µM.
Chain of RAC-gamma serine/threonine-protein kinase (Homo sapiens) (Q9Y243 whole entry): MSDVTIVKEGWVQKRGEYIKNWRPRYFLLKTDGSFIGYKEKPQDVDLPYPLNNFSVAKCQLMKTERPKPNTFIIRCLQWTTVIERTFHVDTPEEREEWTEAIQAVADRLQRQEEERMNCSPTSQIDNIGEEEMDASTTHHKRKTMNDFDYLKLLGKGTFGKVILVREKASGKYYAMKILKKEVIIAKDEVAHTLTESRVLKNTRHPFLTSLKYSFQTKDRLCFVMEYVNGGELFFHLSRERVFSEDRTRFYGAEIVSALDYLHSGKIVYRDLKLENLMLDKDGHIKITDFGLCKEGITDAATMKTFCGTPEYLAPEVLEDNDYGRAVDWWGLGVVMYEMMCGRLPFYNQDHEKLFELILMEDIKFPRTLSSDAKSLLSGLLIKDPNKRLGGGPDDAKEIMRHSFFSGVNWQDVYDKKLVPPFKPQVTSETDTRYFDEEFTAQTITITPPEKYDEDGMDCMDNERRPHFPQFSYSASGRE
Assay [6] has the same target. The following applies: at 1 µM.
In assay [7] the target is G protein-coupled receptor kinase 6 (Homo sapiens) (UniProt P43250). The following applies: at 0.1 µM.
Chain of G protein-coupled receptor kinase 6 (Homo sapiens) (P43250 whole entry, looked up): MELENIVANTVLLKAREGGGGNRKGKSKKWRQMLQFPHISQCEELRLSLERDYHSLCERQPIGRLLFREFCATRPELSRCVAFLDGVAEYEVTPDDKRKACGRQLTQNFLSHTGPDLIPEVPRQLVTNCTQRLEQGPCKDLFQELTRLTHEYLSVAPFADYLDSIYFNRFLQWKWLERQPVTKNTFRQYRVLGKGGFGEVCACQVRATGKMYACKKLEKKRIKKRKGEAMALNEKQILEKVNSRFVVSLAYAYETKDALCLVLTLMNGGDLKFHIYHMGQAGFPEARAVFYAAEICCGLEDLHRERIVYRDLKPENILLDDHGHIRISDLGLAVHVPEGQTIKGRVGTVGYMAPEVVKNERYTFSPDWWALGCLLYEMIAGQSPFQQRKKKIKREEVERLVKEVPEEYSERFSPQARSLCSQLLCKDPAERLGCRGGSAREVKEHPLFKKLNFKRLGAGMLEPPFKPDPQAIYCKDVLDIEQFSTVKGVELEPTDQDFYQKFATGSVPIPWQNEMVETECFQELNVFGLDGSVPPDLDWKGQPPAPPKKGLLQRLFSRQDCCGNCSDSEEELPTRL
The target is the same in assay [8]. Particulars: at 1 µM.
Assay [9] concerns the target T1, Rhodopsin kinase GRK7 (Homo sapiens) (UniProt Q8WTQ7).
T1 sequence (whole entry): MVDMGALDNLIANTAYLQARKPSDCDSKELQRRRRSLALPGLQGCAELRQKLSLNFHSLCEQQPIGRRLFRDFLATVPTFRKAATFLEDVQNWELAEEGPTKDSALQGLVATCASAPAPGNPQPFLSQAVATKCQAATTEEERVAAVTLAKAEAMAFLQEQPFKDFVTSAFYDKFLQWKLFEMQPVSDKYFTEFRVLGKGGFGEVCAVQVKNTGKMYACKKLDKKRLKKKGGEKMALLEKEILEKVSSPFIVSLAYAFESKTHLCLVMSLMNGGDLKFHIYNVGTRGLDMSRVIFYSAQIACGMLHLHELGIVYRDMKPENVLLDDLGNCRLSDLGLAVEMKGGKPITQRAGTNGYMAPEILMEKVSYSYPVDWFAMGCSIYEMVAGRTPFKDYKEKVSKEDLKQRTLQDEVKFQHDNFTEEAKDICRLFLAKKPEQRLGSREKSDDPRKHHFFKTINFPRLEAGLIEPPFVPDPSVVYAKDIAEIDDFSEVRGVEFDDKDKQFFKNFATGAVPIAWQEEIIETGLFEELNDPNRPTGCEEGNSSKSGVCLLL
The following applies: at 0.1 µM.

In assay [10] the target is T1, Rhodopsin kinase GRK7 (Homo sapiens). Particulars: at 1 µM.
The target of assay [11] is Serine/threonine-protein kinase MRCK alpha (Homo sapiens) (UniProt Q5VT25). The following applies: at 0.1 µM.
Assay [12] has the same target. The following applies: at 1 µM.
The target in assay [13] is Serine/threonine-protein kinase MRCK beta (Homo sapiens) (UniProt Q9Y5S2). Particulars: at 0.1 µM.
Chain of Serine/threonine-protein kinase MRCK beta (Homo sapiens) (Q9Y5S2 whole entry): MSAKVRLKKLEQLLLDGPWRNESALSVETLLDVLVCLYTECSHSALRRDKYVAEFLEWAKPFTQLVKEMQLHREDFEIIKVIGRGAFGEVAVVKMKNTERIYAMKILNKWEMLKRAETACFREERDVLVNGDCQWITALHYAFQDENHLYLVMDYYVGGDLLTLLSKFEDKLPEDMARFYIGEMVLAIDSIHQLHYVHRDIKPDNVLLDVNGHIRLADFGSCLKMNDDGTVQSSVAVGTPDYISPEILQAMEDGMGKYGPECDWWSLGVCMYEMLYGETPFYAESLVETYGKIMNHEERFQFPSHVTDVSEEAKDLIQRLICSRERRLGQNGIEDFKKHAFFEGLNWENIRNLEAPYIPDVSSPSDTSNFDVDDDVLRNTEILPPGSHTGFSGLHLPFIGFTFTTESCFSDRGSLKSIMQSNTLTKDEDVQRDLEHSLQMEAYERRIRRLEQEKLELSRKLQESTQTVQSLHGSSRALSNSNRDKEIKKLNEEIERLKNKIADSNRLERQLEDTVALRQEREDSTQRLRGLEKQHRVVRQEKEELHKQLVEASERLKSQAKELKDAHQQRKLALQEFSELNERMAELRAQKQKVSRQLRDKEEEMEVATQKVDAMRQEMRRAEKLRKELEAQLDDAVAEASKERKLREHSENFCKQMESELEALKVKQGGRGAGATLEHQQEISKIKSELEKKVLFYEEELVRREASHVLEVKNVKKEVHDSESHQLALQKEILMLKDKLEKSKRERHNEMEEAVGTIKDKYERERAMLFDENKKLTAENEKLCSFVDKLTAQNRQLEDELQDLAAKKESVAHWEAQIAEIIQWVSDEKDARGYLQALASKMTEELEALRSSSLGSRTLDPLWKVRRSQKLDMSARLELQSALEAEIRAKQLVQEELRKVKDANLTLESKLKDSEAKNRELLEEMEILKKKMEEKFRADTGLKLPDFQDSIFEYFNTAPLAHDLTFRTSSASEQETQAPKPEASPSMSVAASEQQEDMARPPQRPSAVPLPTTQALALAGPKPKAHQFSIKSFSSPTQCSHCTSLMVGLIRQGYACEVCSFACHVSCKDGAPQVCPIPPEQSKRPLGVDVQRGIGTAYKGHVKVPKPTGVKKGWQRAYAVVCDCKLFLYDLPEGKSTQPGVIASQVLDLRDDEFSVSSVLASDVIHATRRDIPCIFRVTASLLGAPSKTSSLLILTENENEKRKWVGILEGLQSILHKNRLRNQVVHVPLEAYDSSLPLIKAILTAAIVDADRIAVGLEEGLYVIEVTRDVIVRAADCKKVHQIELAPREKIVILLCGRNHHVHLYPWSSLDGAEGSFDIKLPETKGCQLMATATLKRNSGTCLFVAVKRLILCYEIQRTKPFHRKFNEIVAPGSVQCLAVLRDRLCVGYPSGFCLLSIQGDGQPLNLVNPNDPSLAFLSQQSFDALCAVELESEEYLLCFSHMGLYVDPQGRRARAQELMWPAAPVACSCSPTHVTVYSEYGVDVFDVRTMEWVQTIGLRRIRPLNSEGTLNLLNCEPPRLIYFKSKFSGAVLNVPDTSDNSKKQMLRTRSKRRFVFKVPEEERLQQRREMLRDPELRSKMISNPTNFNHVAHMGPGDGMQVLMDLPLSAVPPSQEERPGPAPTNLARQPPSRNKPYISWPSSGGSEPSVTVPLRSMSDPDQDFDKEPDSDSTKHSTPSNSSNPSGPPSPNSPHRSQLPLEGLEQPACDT
For assay [14] the target is unchanged. The following applies: at 1 µM.
Assay [15] addresses Ribosomal protein S6 kinase alpha-5 (Homo sapiens) (UniProt O75582). The following applies: at 0.1 µM.
Assay [16] has the same target. Particulars: at 1 µM.
In assay [17] the target is Ribosomal protein S6 kinase alpha-4 (Homo sapiens) (UniProt O75676). The following applies: at 0.1 µM.
Chain of Ribosomal protein S6 kinase alpha-4 (Homo sapiens) (O75676 whole entry, looked up): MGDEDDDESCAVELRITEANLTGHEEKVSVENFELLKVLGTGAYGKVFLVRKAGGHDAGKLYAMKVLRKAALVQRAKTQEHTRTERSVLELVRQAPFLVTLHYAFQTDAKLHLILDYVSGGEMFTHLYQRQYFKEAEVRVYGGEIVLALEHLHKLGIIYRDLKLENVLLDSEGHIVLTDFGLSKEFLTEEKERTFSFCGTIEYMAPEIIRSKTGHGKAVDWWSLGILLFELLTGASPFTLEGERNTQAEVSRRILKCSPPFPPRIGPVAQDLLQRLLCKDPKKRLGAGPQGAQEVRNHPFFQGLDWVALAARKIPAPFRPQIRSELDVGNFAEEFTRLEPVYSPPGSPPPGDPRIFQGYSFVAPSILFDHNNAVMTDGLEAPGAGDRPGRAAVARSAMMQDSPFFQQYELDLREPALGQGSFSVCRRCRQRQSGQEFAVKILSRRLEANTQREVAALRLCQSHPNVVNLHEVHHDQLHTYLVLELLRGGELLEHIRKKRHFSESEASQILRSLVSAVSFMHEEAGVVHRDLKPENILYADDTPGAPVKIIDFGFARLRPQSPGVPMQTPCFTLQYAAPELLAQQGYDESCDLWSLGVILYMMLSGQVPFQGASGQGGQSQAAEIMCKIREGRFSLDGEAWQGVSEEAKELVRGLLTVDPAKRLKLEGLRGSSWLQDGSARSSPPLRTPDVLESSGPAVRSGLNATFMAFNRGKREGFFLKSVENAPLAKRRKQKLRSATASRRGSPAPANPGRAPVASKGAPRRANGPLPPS
The target is the same in assay [18]. Particulars: at 1 µM.
In assay [19] the target is Ribosomal protein S6 kinase beta-1 (Homo sapiens) (UniProt P23443). Particulars: at 0.1 µM.
Chain of Ribosomal protein S6 kinase beta-1 (Homo sapiens) (P23443 whole entry, looked up): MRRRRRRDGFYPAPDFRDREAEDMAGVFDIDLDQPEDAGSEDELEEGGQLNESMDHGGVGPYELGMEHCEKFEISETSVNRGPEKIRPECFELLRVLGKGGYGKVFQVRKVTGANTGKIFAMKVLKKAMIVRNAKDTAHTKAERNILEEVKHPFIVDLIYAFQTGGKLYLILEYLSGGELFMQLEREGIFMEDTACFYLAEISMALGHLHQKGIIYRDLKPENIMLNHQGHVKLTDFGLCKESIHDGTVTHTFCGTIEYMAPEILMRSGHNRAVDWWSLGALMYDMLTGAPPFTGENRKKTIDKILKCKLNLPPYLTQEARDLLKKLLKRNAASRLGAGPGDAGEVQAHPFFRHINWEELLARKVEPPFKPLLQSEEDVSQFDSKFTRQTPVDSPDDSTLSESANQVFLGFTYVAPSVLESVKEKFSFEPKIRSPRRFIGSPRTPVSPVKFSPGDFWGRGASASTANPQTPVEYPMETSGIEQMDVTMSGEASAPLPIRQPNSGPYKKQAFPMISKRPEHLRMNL
For assay [20] the target is unchanged. The following applies: at 1 µM.

Chain of RAC-beta serine/threonine-protein kinase (Homo sapiens) (P31751 whole entry): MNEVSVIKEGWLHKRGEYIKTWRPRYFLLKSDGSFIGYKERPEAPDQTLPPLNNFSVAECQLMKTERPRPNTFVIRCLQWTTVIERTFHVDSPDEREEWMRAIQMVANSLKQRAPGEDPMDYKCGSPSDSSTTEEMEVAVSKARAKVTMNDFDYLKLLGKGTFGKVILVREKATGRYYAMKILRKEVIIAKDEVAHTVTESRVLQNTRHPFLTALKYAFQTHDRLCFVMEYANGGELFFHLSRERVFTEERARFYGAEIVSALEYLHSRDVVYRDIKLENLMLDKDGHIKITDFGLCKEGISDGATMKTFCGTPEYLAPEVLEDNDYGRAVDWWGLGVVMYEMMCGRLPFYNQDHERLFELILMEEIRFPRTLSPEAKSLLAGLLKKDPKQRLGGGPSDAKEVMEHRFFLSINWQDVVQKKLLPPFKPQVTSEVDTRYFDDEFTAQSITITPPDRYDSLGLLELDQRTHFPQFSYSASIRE
Chain of RAC-alpha serine/threonine-protein kinase (Homo sapiens) (P31749 whole entry): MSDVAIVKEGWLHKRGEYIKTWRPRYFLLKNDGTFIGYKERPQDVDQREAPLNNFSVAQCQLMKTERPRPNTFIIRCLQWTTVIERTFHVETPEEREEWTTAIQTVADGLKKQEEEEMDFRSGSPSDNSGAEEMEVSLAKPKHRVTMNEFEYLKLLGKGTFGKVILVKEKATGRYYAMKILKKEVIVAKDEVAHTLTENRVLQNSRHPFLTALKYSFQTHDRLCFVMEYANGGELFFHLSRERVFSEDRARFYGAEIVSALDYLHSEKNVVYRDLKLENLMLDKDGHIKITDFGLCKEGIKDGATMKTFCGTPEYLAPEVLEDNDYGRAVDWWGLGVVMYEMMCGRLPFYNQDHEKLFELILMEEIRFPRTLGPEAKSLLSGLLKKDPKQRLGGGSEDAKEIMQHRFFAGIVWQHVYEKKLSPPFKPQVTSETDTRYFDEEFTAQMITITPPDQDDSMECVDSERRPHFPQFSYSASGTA

As usually defined, the inhibition is the drop in the measured response relative to a control, in per cent. For `CNC(=O)c1cncc(/C=C/c2ccccc2C)c1`, the inhibition in assay [1] came out at 0.63%; in assay [2] it was 1.08%; in [3] it was 2.41%; in assay [4] it was 2.34%; in [5], 1.3%; in assay [6], 1.52%. For the same compound, the inhibition was 3.92% in assay [7]; 8.41% in assay [8]; 3.15% in [9]; 0.44% in [10]; -0.01% in assay [11]; 2.94% in assay [12]. Further, the inhibition in [13] is -0.34%; in assay [14], 0.83%; in [15] it was 3.42%; in [16] it was 6.01%; in assay [17] it was 2.58%; in assay [18] it was 4.27%. Also, the inhibition in assay [19] is -0.48%; in [20] it was 1.97%.

Take `COc1c(C(N)=O)cc(-c2ccc(Cl)cc2)cc1-c1ccc(S(N)(=O)=O)cc1`: the inhibition in assay [1] amounted to 1.15%; in assay [2], 2.28%; in assay [3] it was 2.77%; in [4], 1.74%; in [5] it was 1.8%; in assay [6], 3.15%. Moreover, the inhibition is 4.42% in assay [7]; 7.23% in assay [8]; 10.6% in [9]; 2.21% in [10]; 5.11% in assay [11]; 4.98% in assay [12]. Also, the inhibition in assay [13] is -0.26%; in assay [14], 2.36%; in assay [15], 2.38%; in assay [16], 3.81%; in assay [17], 3.65%; in [18], 5.79%. Moreover, the inhibition in assay [19] turned out to be 3.07%; in assay [20], 4.29%.

With `O=C(O[C@H]1CN[C@H](C#Cc2cc3ncnc(Nc4ccc5c(cnn5Cc5ccccc5)c4)c3s2)C1)N1CCOCC1`, the inhibition in assay [1] is -0.59%; in [2], -0.52%; in [3], -0.56%; in assay [4], -0.1%; in assay [5] it was -1.03%; in assay [6], 0.11%. Further, the inhibition in assay [7] was -0.66%; in [8] it was 2.38%; in assay [9], 2.39%; in [10], 0.44%; in [11] it was 0.53%; in [12] it was -6.83%. Also, the inhibition is -0.65% in assay [13]; -2.08% in assay [14]; -1.78% in assay [15]; -2.26% in [16]; 0.14% in [17]; -0.97% in [18]. Also, the values for the inhibition in assay [19] and in assay [20] were -0.07% and -1.65%, respectively.

With `CCS(=O)(=O)c1ccc(OC)c(Nc2ncc(-c3cccc(C(C)=O)c3)o2)c1`, the inhibition in [1] stood at 0.68%; in assay [2], 0.26%; in [3], 0.96%; in assay [4], 2.41%; in assay [5] it was 1.01%; in assay [6] it was 1.05%. Further, the inhibition in [7] was 3.78%; in [8] it was 10.8%; in assay [9], 4.52%; in assay [10], 4.18%; in assay [11] it was -0.63%; in assay [12] it was 3.28%. Further, the inhibition in [13] is -1.42%; in [14], -0.03%; in assay [15], 2.8%; in assay [16], 4.68%; in assay [17], 0.6%; in assay [18], 2.7%. Also, the figures for the inhibition in assay [19] and in assay [20] were 1.32% and 2.57%, respectively.

With `N#Cc1ccc2c(-c3ccnc(NC4CC4)n3)c(-c3ccc(F)cc3)nn2c1`, the inhibition in assay [1] is 0.77%; in [2], -0.12%; in assay [3] it was 0.14%; in assay [4] it was 0.78%; in [5] it was 0.56%; in assay [6] it was 2.99%. Moreover, the inhibition in assay [7] amounted to 1.67%; in assay [8], 2.24%; in assay [9] it was 4.35%; in [10], 1.98%; in [11] it was 0.79%; in assay [12] it was 0.87%. The inhibition in [13] was 0.13%; in assay [14] it was 0.52%; in assay [15], 0.77%; in assay [16], -0.33%; in [17], 0.92%; in [18], -0.56%. For the same compound, the inhibition in [19] was 0.06%; in assay [20], -0.85%.

Consider `OCCCNc1nccc(-c2c(-c3ccc(F)cc3)nn3cc(C(F)(F)F)ccc23)n1`, for which the inhibition in assay [1] stood at 0.44%; in assay [2] it was 0.71%; in assay [3], 1.9%; in assay [4] it was 0.18%; in assay [5] it was 0.6%; in assay [6] it was 0%. Also, the inhibition in assay [7] is 1.18%; in assay [8], -2.71%; in assay [9] it was -0.28%; in assay [10] it was -8.21%; in [11], 0.26%; in assay [12], -1.54%. Moreover, the inhibition in assay [13] is 0.31%; in assay [14], 1.86%; in [15] it was 4.64%; in assay [16], 4.76%; in assay [17], 2.6%; in [18], 5.75%. The inhibition in assay [19] is 3.2%; in assay [20] it was 2.94%.

On to `Cn1c(-c2nonc2N)nc2cnccc21`, for which the inhibition was determined as 0.27% in [1]; 0.36% in assay [2]; 2.48% in assay [3]; 1.66% in assay [4]; 1.14% in assay [5]; 1.35% in assay [6]. The inhibition was 3.53% in assay [7]; 4% in assay [8]; 4.22% in assay [9]; 2.15% in assay [10]; 1.33% in assay [11]; 10.3% in [12]. Besides, the inhibition in assay [13] stood at 3.02%; in [14], 14.4%; in assay [15], 32.7%; in assay [16], 72.4%; in assay [17], 7.86%; in assay [18], 39.6%. The figures for the inhibition in [19] and in assay [20] were 19.8% and 66.6%, respectively.

As for `COc1ccc(Nc2ncc(-c3ccccc3)o2)cc1OC`, the inhibition is -0.43% in assay [1]; 0% in assay [2]; -0.16% in assay [3]; 0.11% in assay [4]; -0.29% in [5]; 1.24% in assay [6]. In addition, the inhibition in [7] is -1.81%; in assay [8] it was -1.23%; in [9], -1.93%; in assay [10], 1.56%; in assay [11], 0.45%; in assay [12] it was 2.02%. For the same compound, the inhibition was determined as 0.74% in assay [13]; 1.74% in assay [14]; 0.37% in assay [15]; 1.73% in assay [16]; 1.03% in assay [17]; 4.59% in assay [18]. Besides, the inhibition in assay [19] was 1.51%; in assay [20] it was 2.28%.

For `CCOc1ccc2c(-c3ccnc(Nc4cc(OC)cc(C(F)(F)F)c4)n3)cnn2n1`, the inhibition came out at 0.02% in assay [1]; 0.45% in assay [2]; 0.01% in assay [3]; 0.53% in assay [4]; 0.18% in assay [5]; 0.45% in [6]. For the same compound, the inhibition is 2.38% in assay [7]; 0.28% in assay [8]; -0.23% in assay [9]; 16.9% in assay [10]; -0.76% in assay [11]; -0.62% in assay [12]. The inhibition in [13] was 0.09%; in assay [14], 0.13%; in assay [15], 1.4%; in assay [16], 2.37%; in assay [17], 1.07%; in assay [18] it was -0.61%. For the same compound, the inhibition in assay [19] was determined as 0.27%; in [20], 0.73%.
